We go through 9 compounds from PubChem BioAssay (NCI).

Compounds without any hit were thinned out: in the full panel of roughly 79,000, 15% have a hit. A number with no mark means an inactive call. Active and inactive are the calls of the source. No stated cut-off is given here; in the data, active means growth inhibition above about 70%; inactive means the rest.

A short description of assay [1]: NCI Yeast Anticancer Drug Screen. Data for the rad50 strain (AID 155).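 Further: 0% = growth of vehicle-only cultures of the same strain.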 The conditions noted are these: S. cerevisiae rad50 strain growth inhibition, active compounds read high. The procedure, abridged:
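Yeast carrying a defined DNA repair defect were exposed to test compounds, and growth was compared with vehicle-treated controls to give percent inhibition.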

Assay [2] can be described thus: NCI Yeast Anticancer Drug Screen. Data for the mec2-1 strain (AID 157). The note with it: S. cerevisiae mec2-1 strain, active compounds read high. A digest of the protocol: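 Each compound was tested on mec2-1 yeast, a strain altered in DNA damage repair or cell cycle control. Growth inhibition is reported relative to vehicle.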
The nature of assay [3]: NCI Yeast Anticancer Drug Screen. Data for the sgs1 mgt1 strain (AID 161).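 Further: 0% = growth of cultures given vehicle only.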 The note with it: S. cerevisiae sgs1 mgt1 strain, active compounds read high. The procedure, abridged:
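Inhibition of yeast growth, normalised to vehicle-treated controls, is reported for a strain bearing genetic alterations in DNA damage repair.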

Assay [4] can be described thus: NCI Yeast Anticancer Drug Screen. Data for the cln2 rad14 strain (AID 165).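 Further: 0% = growth equal to vehicle treated cultures.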 The conditions noted are these: S. cerevisiae cln2 rad14 strain, active compounds read high. The procedure, abridged: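 Test compounds were added to cln2 rad14 yeast cultures; inhibition of growth was then determined by comparison with vehicle treatment.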
The nature of assay [5]: NCI Yeast Anticancer Drug Screen. Data for the bub3 strain (AID 167). The conditions noted are these: S. cerevisiae bub3 mutant strain, active compounds read high. A digest of the protocol:
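Compounds were applied to a genetically altered yeast strain carrying a cell-cycle control defect. Growth inhibition was scored against vehicle-treated controls.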

Assay [6] is described as follows: NCI Yeast Anticancer Drug Screen. Data for the mlh1 rad18 strain (AID 175). The note with it: S. cerevisiae mlh1 rad18 strain growth inhibition, active compounds read high. A digest of the protocol:
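Inhibition values reflect reduced growth of mutant yeast versus vehicle-treated controls following compound exposure; the mutations affect DNA damage repair.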

Where [7] appears, read: at 5.0 µM (retest, dose inferred, filed as 0.5).
[8] abbreviates: at 50.0 µM (retest, dose inferred, filed as 5.0).

With `COC(=O)C1(COCc2ccccc2)CCCC2OC21` (configuration not stated), the growth inhibition in assay [1] (setting [7]) was 16%; in assay [1] (setting [8]), -2%; in assay [1] (at 50.0 µM) it was 2.95%; in assay [2] (setting [7]) it was 6%; in assay [2] (setting [8]), -4%; in assay [2] (at 50.0 µM) it was -5.2%. Further, the growth inhibition in assay [3] (setting [7]) was -31%; in assay [3] (setting [8]) it was -2%; in assay [3] (at 50.0 µM) it was 10.4%; in assay [4] (setting [7]) it was 19%; in assay [4] (setting [8]), 43%; in assay [4] (at 50.0 µM), -2.55%. In addition, the growth inhibition in assay [5] (setting [7]) is 5%; in assay [5] (setting [8]), 79% (active); in assay [5] (at 50.0 µM), 2.45%; in assay [6] (setting [7]), 9%; in assay [6] (setting [8]), 10%; in assay [6] (at 50.0 µM) it was 6.5%.

Turning to `COC(=O)/C=C1/OC(c2ccccc2)=C(C)C1=O`, the growth inhibition is 6% in assay [1] (setting [7]); 6% in assay [1] (setting [8]); 30.7% in assay [1] (at 50.0 µM); 18% in assay [2] (setting [7]); 18% in assay [2] (setting [8]); 30.7% in assay [2] (at 50.0 µM). Further, the growth inhibition in assay [3] (setting [7]) is 14%; in assay [3] (setting [8]) it was 14%; in assay [3] (at 50.0 µM), 48.9%; in assay [4] (setting [7]), -6%; in assay [4] (setting [8]), -6%; in assay [4] (at 50.0 µM), -7.85%. For the same compound, the growth inhibition is 0% in assay [5] (setting [7]); 0% in assay [5] (setting [8]); 5.8% in assay [5] (at 50.0 µM); 8% in assay [6] (setting [7]); 8% in assay [6] (setting [8]); 42.6% in assay [6] (at 50.0 µM).

With `O=C(CC(=O)c1ccccc1)CC(=O)c1ccccc1`, the growth inhibition in assay [1] (setting [7]) was 31%; in assay [1] (setting [8]), 81% (active); in assay [1] (at 50.0 µM), 87.7% (active); in assay [2] (setting [7]) it was 24%; in assay [2] (setting [8]), 85% (active); in assay [2] (at 50.0 µM) it was 68.5%. Also, the growth inhibition in assay [3] (setting [7]) is 38%; in assay [3] (setting [8]) it was 85% (active); in assay [3] (at 50.0 µM), 74.7% (active); in assay [4] (setting [7]), 31%; in assay [4] (setting [8]), 55%; in assay [4] (at 50.0 µM), 65.9%. The growth inhibition in assay [5] (setting [7]) was 44%; in assay [5] (setting [8]), 95% (active); in assay [5] (at 50.0 µM) it was 88.7% (active); in assay [6] (setting [7]), 38%; in assay [6] (setting [8]), 95% (active); in assay [6] (at 50.0 µM), 84% (active).

Take `C=CCOc1ccc(-c2ccccc2)cc1C(=O)NC`: the growth inhibition is -9% in assay [1] (setting [7]); -5% in assay [1] (setting [8]); 1.25% in assay [1] (at 50.0 µM); 2% in assay [2] (setting [7]); -6% in assay [2] (setting [8]); 6.3% in assay [2] (at 50.0 µM). Besides, the growth inhibition is -2% in assay [3] (setting [7]); 20% in assay [3] (setting [8]); 5.1% in assay [3] (at 50.0 µM); -42% in assay [4] (setting [7]); -5% in assay [4] (setting [8]); 8.95% in assay [4] (at 50.0 µM). The growth inhibition is -3% in assay [5] (setting [7]); 8% in assay [5] (setting [8]); 42.9% in assay [5] (at 50.0 µM); -3% in assay [6] (setting [7]); 20% in assay [6] (setting [8]); 22.1% in assay [6] (at 50.0 µM).

For the compound `CCOC(=O)C1=C(C)NC(C)=C(C(=O)OCC)C1c1ccc([N+](=O)[O-])s1`, the growth inhibition in assay [1] (setting [7]) was 61%; in assay [1] (setting [8]) it was 98% (active); in assay [1] (at 50.0 µM), 91.3% (active); in assay [2] (setting [7]), 35%; in assay [2] (setting [8]), 98% (active); in assay [2] (at 50.0 µM) it was 93.2% (active). In addition, the growth inhibition in assay [3] (setting [7]) was 49%; in assay [3] (setting [8]), 95% (active); in assay [3] (at 50.0 µM) it was 93.2% (active); in assay [4] (setting [7]) it was 29%; in assay [4] (setting [8]), 77% (active); in assay [4] (at 50.0 µM), 91.7% (active). Moreover, the growth inhibition in assay [5] (setting [7]) was 40%; in assay [5] (setting [8]) it was 83% (active); in assay [5] (at 50.0 µM), 93.2% (active); in assay [6] (setting [7]) it was 65%; in assay [6] (setting [8]), 98% (active); in assay [6] (at 50.0 µM) it was 91.6% (active).

`CC12CCC3C(CCC4CC(O)CCC43C)C1CC1C2=NOC1O` (configuration not stated): the growth inhibition in assay [1] (setting [7]) is 0%; in assay [1] (setting [8]), 99% (active); in assay [1] (at 50.0 µM) it was 25.8%; in assay [2] (setting [7]), -2%; in assay [2] (setting [8]) it was 99% (active); in assay [2] (at 50.0 µM), 18.2%. For the same compound, the growth inhibition in assay [3] (setting [7]) is 0%; in assay [3] (setting [8]), 99% (active); in assay [3] (at 50.0 µM), 72.2% (active); in assay [4] (setting [7]), -8%; in assay [4] (setting [8]) it was 99% (active); in assay [4] (at 50.0 µM), 21%. The growth inhibition is -3% in assay [5] (setting [7]); 99% (active) in assay [5] (setting [8]); 73% (active) in assay [5] (at 50.0 µM); -1% in assay [6] (setting [7]); 99% (active) in assay [6] (setting [8]); 56.7% in assay [6] (at 50.0 µM).

For `Cc1cc2c(cc1C)C(=O)OC2=O`, the growth inhibition in assay [1] (setting [7]) is 1%; in assay [1] (setting [8]) it was 14%; in assay [1] (at 50.0 µM), 72% (active); in assay [2] (setting [7]) it was -1%; in assay [2] (setting [8]), -1%; in assay [2] (at 50.0 µM), 45.5%. In addition, the growth inhibition in assay [3] (setting [7]) is 2%; in assay [3] (setting [8]) it was 1%; in assay [3] (at 50.0 µM), 36.3%; in assay [4] (setting [7]) it was 1%; in assay [4] (setting [8]), -1%; in assay [4] (at 50.0 µM), 31.6%. Besides, the growth inhibition was -3% in assay [5] (setting [7]); 5% in assay [5] (setting [8]); 83.5% (active) in assay [5] (at 50.0 µM); -2% in assay [6] (setting [7]); 5% in assay [6] (setting [8]); 41.5% in assay [6] (at 50.0 µM).

Take `Nc1c(C(=O)Nc2ccccc2)[n+]([O-])c2ccccc2[n+]1[O-]`: the growth inhibition was -2% in assay [1] (setting [7]); 73% (active) in assay [1] (setting [8]); 98.2% (active) in assay [1] (at 50.0 µM); -3% in assay [2] (setting [7]); 60% in assay [2] (setting [8]); 97.7% (active) in assay [2] (at 50.0 µM). Besides, the growth inhibition was 1% in assay [3] (setting [7]); 88% (active) in assay [3] (setting [8]); 98% (active) in assay [3] (at 50.0 µM); -8% in assay [4] (setting [7]); 78% (active) in assay [4] (setting [8]); 97.2% (active) in assay [4] (at 50.0 µM). Besides, the growth inhibition in assay [5] (setting [7]) is -4%; in assay [5] (setting [8]), 90% (active); in assay [5] (at 50.0 µM), 98.7% (active); in assay [6] (setting [7]), -4%; in assay [6] (setting [8]) it was 91% (active); in assay [6] (at 50.0 µM), 98.2% (active).

`C=C(C)CCC(=C)C`: the growth inhibition in assay [1] (setting [7]) is 22%; in assay [1] (setting [8]) it was 91% (active); in assay [1] (at 50.0 µM), 48.7%; in assay [2] (setting [7]) it was 3%; in assay [2] (setting [8]), 47%; in assay [2] (at 50.0 µM), 14.1%. Moreover, the growth inhibition in assay [3] (setting [7]) is 11%; in assay [3] (setting [8]) it was 63%; in assay [3] (at 50.0 µM), 42.4%; in assay [4] (setting [7]), -4%; in assay [4] (setting [8]) it was 26%; in assay [4] (at 50.0 µM) it was 29.8%. Moreover, the growth inhibition in assay [5] (setting [7]) is -2%; in assay [5] (setting [8]), 2%; in assay [5] (at 50.0 µM), -35.2%; in assay [6] (setting [7]), 16%; in assay [6] (setting [8]), 64%; in assay [6] (at 50.0 µM), 42%.
